The values below come from PubChem BioAssay (NCI).

The panel holds about 79,000 compounds, 15% with a hit somewhere; the sample as a whole holds those more often. Values without a mark were called inactive. Activity calls are given as the source filed them. Cut-off read from the data, not from the text of the source: active = growth inhibition above about 70%; inactive = the rest.

Test [1] in a line: NCI Yeast Anticancer Drug Screen. Data for the rad50 strain (AID 155).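 Note: 0% = growth of vehicle-only cultures of the same strain.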 The following applies: S. cerevisiae rad50 strain growth inhibition, active compounds read high. The essentials: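 DNA repair mutant yeast, compound exposure, growth read-out; inhibition is taken relative to vehicle.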
Test [2] is described as follows: NCI Yeast Anticancer Drug Screen. Data for the mec2-1 strain (AID 157). The note with it: S. cerevisiae mec2-1 strain, active compounds read high. The essentials: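 Compounds were applied to mec2-1 yeast cells. Their growth was then compared with that of vehicle-treated cultures to give growth inhibition.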
The nature of test [3]: NCI Yeast Anticancer Drug Screen. Data for the sgs1 mgt1 strain (AID 161).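 Note: 0% = growth of cultures given vehicle only.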 The note with it: S. cerevisiae sgs1 mgt1 strain, active compounds read high. The essentials:
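This yeast growth screen uses a strain with defined DNA-repair lesions; compound-treated growth is compared with vehicle-treated growth.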

The nature of test [4]: NCI Yeast Anticancer Drug Screen. Data for the cln2 rad14 strain (AID 165).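 Note: 0% = growth equal to vehicle treated cultures.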 The note with it: S. cerevisiae cln2 rad14 strain, active compounds read high. The method in brief: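 Strain: cln2 rad14 yeast, altered in cell cycle control and DNA damage repair. Read-out: growth inhibition vs vehicle.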
Test [5] can be described thus: NCI Yeast Anticancer Drug Screen. Data for the bub3 strain (AID 167). The note with it: S. cerevisiae bub3 mutant strain, active compounds read high. The method in brief:
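In this screen, a yeast mutant lacking normal mitotic checkpoint function is challenged with compound. Relative growth versus vehicle gives the inhibition value.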

Test [6] is described as follows: NCI Yeast Anticancer Drug Screen. Data for the mlh1 rad18 strain (AID 175). The following applies: S. cerevisiae mlh1 rad18 strain growth inhibition, active compounds read high. The method in brief:
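A repair-deficient yeast strain is exposed to test compound, and growth is scored relative to vehicle-treated controls.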

[7] abbreviates: at 5.0 µM (retest, dose inferred, filed as 0.5).
Where [8] appears, read: at 50.0 µM (retest, dose inferred, filed as 5.0).

As for `Cc1ccc(/C=N\NC(=S)N/N=C/c2ccc(C)cc2)cc1`, the growth inhibition in test [1] (setting [7]) is -6%; in test [1] (setting [8]), 98% (active); in test [1] (at 50.0 µM), 30.3%; in test [2] (setting [7]) it was 2%; in test [2] (setting [8]), 99% (active); in test [2] (at 50.0 µM), 40%. Further, the growth inhibition was 2% in test [3] (setting [7]); 99% (active) in test [3] (setting [8]); 74.8% (active) in test [3] (at 50.0 µM); -43% in test [4] (setting [7]); 98% (active) in test [4] (setting [8]); 20% in test [4] (at 50.0 µM). The growth inhibition was -4% in test [5] (setting [7]); 99% (active) in test [5] (setting [8]); 94.5% (active) in test [5] (at 50.0 µM); 0% in test [6] (setting [7]); 98% (active) in test [6] (setting [8]); 59% in test [6] (at 50.0 µM).
`CCCCC(CC)COC(=O)c1cc2ccccc2oc1=O` (stereo not given): the growth inhibition was 3% in test [1] (setting [7]); 7% in test [1] (setting [8]); 70.8% (active) in test [1] (at 50.0 µM); 1% in test [2] (setting [7]); 13% in test [2] (setting [8]); 61.8% in test [2] (at 50.0 µM). The growth inhibition in test [3] (setting [7]) was 3%; in test [3] (setting [8]), 21%; in test [3] (at 50.0 µM) it was 68.5%; in test [4] (setting [7]), 5%; in test [4] (setting [8]) it was 4%; in test [4] (at 50.0 µM), 49.5%. In addition, the growth inhibition in test [5] (setting [7]) was 11%; in test [5] (setting [8]), 35%; in test [5] (at 50.0 µM) it was 79.6% (active); in test [6] (setting [7]), 3%; in test [6] (setting [8]), 19%; in test [6] (at 50.0 µM), 67.8%.
For the compound `CC(CN(C)C)C(=O)c1cn(C)c2ccccc12` (stereo not given), the growth inhibition was 1% in test [1] (setting [7]); 3% in test [1] (setting [8]); 9% in test [1] (at 50.0 µM); 5% in test [2] (setting [7]); 2% in test [2] (setting [8]); 16.8% in test [2] (at 50.0 µM). The growth inhibition was -2% in test [3] (setting [7]); 3% in test [3] (setting [8]); 30.3% in test [3] (at 50.0 µM); 3% in test [4] (setting [7]); 4% in test [4] (setting [8]); 12.6% in test [4] (at 50.0 µM). Besides, the growth inhibition was -2% in test [5] (setting [7]); -4% in test [5] (setting [8]); -9.05% in test [5] (at 50.0 µM); -2% in test [6] (setting [7]); 1% in test [6] (setting [8]); 70.2% (active) in test [6] (at 50.0 µM).
In the case of `CC1(C)CC(=O)C(CC2C(=O)c3ccccc3C2=O)C(=O)C1C(=O)C(=O)Nc1cccc2ccc(O)cc12` (stereo not given), the growth inhibition in test [1] (setting [7]) was 28%; in test [1] (setting [8]), 48%; in test [1] (at 50.0 µM) it was 7.85%; in test [2] (setting [7]) it was 25%; in test [2] (setting [8]), 23%; in test [2] (at 50.0 µM), -13.3%. In addition, the growth inhibition in test [3] (setting [7]) was 10%; in test [3] (setting [8]) it was 39%; in test [3] (at 50.0 µM) it was -8.6%; in test [4] (setting [7]), 22%; in test [4] (setting [8]), 39%; in test [4] (at 50.0 µM), -7.7%. For the same compound, the growth inhibition was 30% in test [5] (setting [7]); 36% in test [5] (setting [8]); -31.9% in test [5] (at 50.0 µM); 32% in test [6] (setting [7]); 52% in test [6] (setting [8]); -30.2% in test [6] (at 50.0 µM).
With `N#CC1C2CCC3(CC2CCN1C(=O)c1ccccc1)OCCO3` (stereo not given), the growth inhibition in test [1] (setting [7]) was -1%; in test [1] (setting [8]), 59%; in test [1] (at 50.0 µM) it was 32.5%; in test [2] (setting [7]), -1%; in test [2] (setting [8]), 76% (active); in test [2] (at 50.0 µM) it was 72.2% (active). The growth inhibition in test [3] (setting [7]) was -6%; in test [3] (setting [8]), 60%; in test [3] (at 50.0 µM) it was 43%; in test [4] (setting [7]) it was -7%; in test [4] (setting [8]), 78% (active); in test [4] (at 50.0 µM) it was 71.8% (active). For the same compound, the growth inhibition in test [5] (setting [7]) was 12%; in test [5] (setting [8]), 82% (active); in test [5] (at 50.0 µM), 82.8% (active); in test [6] (setting [7]), -7%; in test [6] (setting [8]), 77% (active); in test [6] (at 50.0 µM), 60.9%.
With `O=C(c1ccc(O)c(Br)c1)c1cc(Br)ccc1O`, the growth inhibition is 66% in test [1] (setting [7]); 98% (active) in test [1] (setting [8]); 95.7% (active) in test [1] (at 50.0 µM); 77% (active) in test [2] (setting [7]); 98% (active) in test [2] (setting [8]); 96.9% (active) in test [2] (at 50.0 µM). The growth inhibition was 73% (active) in test [3] (setting [7]); 98% (active) in test [3] (setting [8]); 97.8% (active) in test [3] (at 50.0 µM); 86% (active) in test [4] (setting [7]); 99% (active) in test [4] (setting [8]); 95.3% (active) in test [4] (at 50.0 µM). Also, the growth inhibition in test [5] (setting [7]) is 85% (active); in test [5] (setting [8]), 97% (active); in test [5] (at 50.0 µM), 96% (active); in test [6] (setting [7]), 78% (active); in test [6] (setting [8]), 98% (active); in test [6] (at 50.0 µM), 95.9% (active).
In the case of `O=C1/C(=C/c2ccc3c(c2)OCO3)Sc2scc(-c3ccc(O)c(O)c3)[n+]21`, the growth inhibition in test [1] (setting [7]) was 25%; in test [1] (setting [8]), 98% (active); in test [1] (at 50.0 µM), 83.8% (active); in test [2] (setting [7]), 33%; in test [2] (setting [8]), 99% (active); in test [2] (at 50.0 µM) it was 88.3% (active). Also, the growth inhibition in test [3] (setting [7]) is 67%; in test [3] (setting [8]), 98% (active); in test [3] (at 50.0 µM) it was 91% (active); in test [4] (setting [7]), 26%; in test [4] (setting [8]), 98% (active); in test [4] (at 50.0 µM), 89.4% (active). The growth inhibition in test [5] (setting [7]) is 97% (active); in test [5] (setting [8]), 98% (active); in test [5] (at 50.0 µM) it was 88.5% (active); in test [6] (setting [7]), 27%; in test [6] (setting [8]) it was 99% (active); in test [6] (at 50.0 µM), 90.8% (active).
Turning to `COc1ccc2c(Cc3cccc([N+](=O)[O-])c3)cncc2c1O`, the growth inhibition in test [1] (setting [7]) is 4%; in test [1] (setting [8]) it was 68%; in test [1] (at 50.0 µM) it was 29.8%; in test [2] (setting [7]), -2%; in test [2] (setting [8]), 86% (active); in test [2] (at 50.0 µM), 35.4%. Further, the growth inhibition was -6% in test [3] (setting [7]); 65% in test [3] (setting [8]); 24% in test [3] (at 50.0 µM); 4% in test [4] (setting [7]); 76% (active) in test [4] (setting [8]); 37.1% in test [4] (at 50.0 µM). The growth inhibition is 3% in test [5] (setting [7]); 91% (active) in test [5] (setting [8]); 85% (active) in test [5] (at 50.0 µM); 5% in test [6] (setting [7]); 92% (active) in test [6] (setting [8]); 58.8% in test [6] (at 50.0 µM).
For `C[N+]1=C(/C=C\c2ccc(O)c3ccccc23)C(C)(C)c2ccccc21`, the growth inhibition in test [1] (setting [7]) is -2%; in test [1] (setting [8]) it was 82% (active); in test [1] (at 50.0 µM), 40.5%; in test [2] (setting [7]), 3%; in test [2] (setting [8]) it was 89% (active); in test [2] (at 50.0 µM), 50.2%. The growth inhibition is -2% in test [3] (setting [7]); 92% (active) in test [3] (setting [8]); 36% in test [3] (at 50.0 µM); -4% in test [4] (setting [7]); 83% (active) in test [4] (setting [8]); 54.9% in test [4] (at 50.0 µM). The growth inhibition in test [5] (setting [7]) was 15%; in test [5] (setting [8]), 82% (active); in test [5] (at 50.0 µM), 38.5%; in test [6] (setting [7]), 28%; in test [6] (setting [8]), 82% (active); in test [6] (at 50.0 µM) it was 43.7%.
Turning to `COc1ccc2nc(N/N=C/c3ccccn3)cc(C)c2c1`, the growth inhibition in test [1] (setting [7]) is 10%; in test [1] (setting [8]), 56%; in test [1] (at 50.0 µM), 98.7% (active); in test [2] (setting [7]), -3%; in test [2] (setting [8]) it was 62%; in test [2] (at 50.0 µM) it was 98.1% (active). The growth inhibition in test [3] (setting [7]) is 0%; in test [3] (setting [8]) it was 57%; in test [3] (at 50.0 µM), 99.2% (active); in test [4] (setting [7]) it was 3%; in test [4] (setting [8]), 40%; in test [4] (at 50.0 µM) it was 96.5% (active). Besides, the growth inhibition is 4% in test [5] (setting [7]); 58% in test [5] (setting [8]); 98.3% (active) in test [5] (at 50.0 µM); 19% in test [6] (setting [7]); 75% (active) in test [6] (setting [8]); 99% (active) in test [6] (at 50.0 µM).
